Experimental data published in PubChem BioAssay AID1159580 (chemical genetic matrix, 2015).
“And” between values parts separate entries of the source, which are not always exact repeats. Equal values may be shown once. In all, about 5,500 compounds went through this assay and about 2,000 (36%) were called active. About 18% were inconclusive and are not listed. Rule as the data show it: active = normalized growth mostly below about 0.91 (no sharp cut-off); inconclusive = no clear call, values can overlap the other calls; inactive = mostly above about 0.92. This is one part of the list.

Assay: chemical genetic growth profiling, strain panel (AID 1159580);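 also: tested at 20 µM; growth read once vehicle control cultures reached saturation at 30 °C; 1 = growth at the plate median or of vehicle wells; lower values mean less growth of the strain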
Settings: growth OD
[1] = S. cerevisiae deletion strains, locus YAL013W, strain DEP1, active compounds read low
[2] = S. cerevisiae deletion strains, locus YBR021W, strain FUR4, active compounds read low
[3] = S. cerevisiae deletion strains, locus YBR229C, strain ROT2, active compounds read low
[4] = S. cerevisiae deletion strains, locus YCL029C, strain bik1, active compounds read low
[5] = S. cerevisiae deletion strains, locus YDL035C, strain GPR1, active compounds read low
[6] = S. cerevisiae deletion strains, locus YDL074C, strain BRE1, active compounds read low
[7] = S. cerevisiae deletion strains, locus YDL101C, strain DUN1, active compounds read low
[8] = S. cerevisiae deletion strains, locus YDL134C, strain PPH21, active compounds read low
[9] = S. cerevisiae deletion strains, locus YDL185W, strain tfp1, active compounds read low
[10] = S. cerevisiae deletion strains, locus YDL192W, strain arf1, active compounds read low
[11] = S. cerevisiae deletion strains, locus YDR101C, strain arx1, active compounds read low
[12] = S. cerevisiae deletion strains, locus YDR150W, strain NUM1, active compounds read low
[13] = S. cerevisiae deletion strains, locus YDR162C, strain NBP2, active compounds read low
[14] = S. cerevisiae deletion strains, locus YDR318W, strain mcm21, active compounds read low
[15] = S. cerevisiae deletion strains, locus YDR388W, active compounds read low
[16] = S. cerevisiae deletion strains, locus YDR502C, strain sam2, active compounds read low
[17] = S. cerevisiae deletion strains, locus YEL061C, strain CIN8, active compounds read low
[18] = S. cerevisiae deletion strains, locus YER110C, active compounds read low
[19] = S. cerevisiae deletion strains, locus YER155C, strain BEM2, active compounds read low
[20] = S. cerevisiae deletion strains, locus YER167W, strain BCK2, active compounds read low
[21] = S. cerevisiae deletion strains, locus YGL078C, strain dbp3, active compounds read low
[22] = S. cerevisiae deletion strains, locus YGL086W, strain mad1, active compounds read low
[23] = S. cerevisiae deletion strains, locus YGL248W, strain PDE1, active compounds read low
[24] = S. cerevisiae deletion strains, locus YGR078C, strain PAC10, active compounds read low
[25] = S. cerevisiae deletion strains, locus YGR135W, strain pre9, active compounds read low
[26] = S. cerevisiae deletion strains, locus YGR229C, strain SMI1, active compounds read low
[27] = S. cerevisiae deletion strains, locus YGR252W, strain gcn5, active compounds read low
[28] = S. cerevisiae deletion strains, locus YHR030C, strain SLT2, active compounds read low
[29] = S. cerevisiae deletion strains, locus YHR079C, strain IRE1 (second series), active compounds read low
[30] = S. cerevisiae deletion strains, locus YHR079C, strain IRE1, active compounds read low
[31] = S. cerevisiae deletion strains, locus YHR094C, strain hxt1, active compounds read low
[32] = S. cerevisiae deletion strains, locus YHR129C, strain ARP1, active compounds read low
[33] = S. cerevisiae deletion strains, locus YHR200W, strain rpn10, active compounds read low
[34] = S. cerevisiae deletion strains, locus YIL066C, strain RNR3, active compounds read low
[35] = S. cerevisiae deletion strains, locus YIL073C, strain SPO22, active compounds read low
[36] = S. cerevisiae deletion strains, locus YIL125W, strain kgd1, active compounds read low
[37] = S. cerevisiae deletion strains, locus YIR030C, strain dcg1, active compounds read low
[38] = S. cerevisiae deletion strains, locus YJL095W, strain BCK1, active compounds read low
[39] = S. cerevisiae deletion strains, locus YJL134W, strain LCB3, active compounds read low
[40] = S. cerevisiae deletion strains, locus YJL168C, strain set2, active compounds read low
[41] = S. cerevisiae deletion strains, locus YJL187C, strain SWE1 (second series), active compounds read low
[42] = S. cerevisiae deletion strains, locus YJR043C, strain POL32, active compounds read low
[43] = S. cerevisiae deletion strains, locus YJR066W, strain TOR1, active compounds read low
[44] = S. cerevisiae deletion strains, locus YJR075W, strain HOC1, active compounds read low
[45] = S. cerevisiae deletion strains, locus YKL009W, strain mrt4, active compounds read low
[46] = S. cerevisiae deletion strains, locus YKL068W, active compounds read low
[47] = S. cerevisiae deletion strains, locus YKL085W, strain MDH1 (second series), active compounds read low
[48] = S. cerevisiae deletion strains, locus YKL085W, strain MDH1, active compounds read low
[49] = S. cerevisiae deletion strains, locus YKL190W, strain CNB1, active compounds read low
[50] = S. cerevisiae deletion strains, locus YKR001C, strain vps1, active compounds read low
[51] = S. cerevisiae deletion strains, locus YLR039C, strain RIC1, active compounds read low
[52] = S. cerevisiae deletion strains, locus YLR058C, strain SHM2, active compounds read low
[53] = S. cerevisiae deletion strains, locus YLR102C, strain apc9, active compounds read low
[54] = S. cerevisiae deletion strains, locus YLR113W, strain HOG1, active compounds read low
[55] = S. cerevisiae deletion strains, locus YLR262C, strain YPT6, active compounds read low
[56] = S. cerevisiae deletion strains, locus YLR268W, strain sec22, active compounds read low
[57] = S. cerevisiae deletion strains, locus YLR330W, strain CHS5, active compounds read low
[58] = S. cerevisiae deletion strains, locus YLR342W, strain FKS1 (second series), active compounds read low
[59] = S. cerevisiae deletion strains, locus YLR371W, strain rom2, active compounds read low
[60] = S. cerevisiae deletion strains, locus YLR418C, strain cdc73, active compounds read low
[61] = S. cerevisiae deletion strains, locus YML016C, strain PPZ1, active compounds read low
[62] = S. cerevisiae deletion strains, locus YML032C, strain rad52, active compounds read low
[63] = S. cerevisiae deletion strains, locus YML124C, strain tub3, active compounds read low
[64] = S. cerevisiae deletion strains, locus YMR078C, strain ctf18, active compounds read low
[65] = S. cerevisiae deletion strains, locus YMR223W, strain ubp8, active compounds read low
[66] = S. cerevisiae deletion strains, locus YMR263W, strain SAP30, active compounds read low
[67] = S. cerevisiae deletion strains, locus YMR307W, strain GAS1, active compounds read low
[68] = S. cerevisiae deletion strains, locus YNL067W, strain RPL9B, active compounds read low
[69] = S. cerevisiae deletion strains, locus YNL128W, strain TEP1, active compounds read low
[70] = S. cerevisiae deletion strains, locus YNL153C, strain GIM3, active compounds read low
[71] = S. cerevisiae deletion strains, locus YNL183C, strain NPR1, active compounds read low
[72] = S. cerevisiae deletion strains, locus YNL233W, strain BNI4, active compounds read low
[73] = S. cerevisiae deletion strains, locus YNL250W, strain rad50, active compounds read low
[74] = S. cerevisiae deletion strains, locus YNL271C, strain bni1, active compounds read low
[75] = S. cerevisiae deletion strains, locus YNL298W, strain CLA4, active compounds read low
[76] = S. cerevisiae deletion strains, locus YNL307C, strain MCK1, active compounds read low
[77] = S. cerevisiae deletion strains, locus YNL322C, strain KRE1, active compounds read low
[78] = S. cerevisiae deletion strains, locus YNR052C, strain pop2, active compounds read low
[79] = S. cerevisiae deletion strains, locus YOL006C, strain TOP1, active compounds read low
[80] = S. cerevisiae deletion strains, locus YOL012C, strain htz1
[81] = S. cerevisiae deletion strains, locus YOL147C, strain pex11, active compounds read low
[82] = S. cerevisiae deletion strains, locus YOR061W, strain CKA2, active compounds read low
[83] = S. cerevisiae deletion strains, locus YOR069W, strain VPS5, active compounds read low
[84] = S. cerevisiae deletion strains, locus YOR136W, strain idh2, active compounds read low
[85] = S. cerevisiae deletion strains, locus YOR144C, strain elg1, active compounds read low
[86] = S. cerevisiae deletion strains, locus YOR184W, strain ser1, active compounds read low
[87] = S. cerevisiae deletion strains, locus YOR231W, strain MKK1, active compounds read low
[88] = S. cerevisiae deletion strains, locus YOR316C, strain cot1, active compounds read low
[89] = S. cerevisiae deletion strains, locus YPL055C, strain LGE1, active compounds read low
[90] = S. cerevisiae deletion strains, locus YPL241C, strain CIN2, active compounds read low
[91] = S. cerevisiae deletion strains, locus YPL256C, strain CLN2, active compounds read low
[92] = S. cerevisiae deletion strains, locus YPR119W, strain clb2, active compounds read low
[93] = S. cerevisiae deletion strains, locus YPR141C, strain kar3, active compounds read low
[94] = S. cerevisiae deletion strains, locus YPR163C, strain tif3, active compounds read low
[95] = S. cerevisiae deletion strains, locus YPR167C, strain met16, active compounds read low
[96] = S. cerevisiae deletion strains, strain wtn01, active compounds read low
[97] = S. cerevisiae strains, strain wild type, active compounds read low

Measured: normalized growth

Cc1c(NC(C)C)c(=O)n(-c2ccccc2)n1C
inactive: [1] 1 | [2] 0.994 | [3] 0.989 | [4] 0.983 | [5] 1.02 | [6] 0.987 | [7] 0.985 | [8] 0.996 | [9] 0.984 | [10] 0.995 | [11] 0.984 | [12] 1 | [13] 1.01 | [14] 0.98 | [15] 0.974 | [16] 1 | [17] 1 | [18] 0.984 | [19] 0.99 | [20] 1 | [21] 0.995 | [22] 1 | [23] 1 | [24] 0.987 | [25] 0.983 | [26] 0.998 | [27] 1.09 | [28] 0.998 and 1.03 | [29] 0.98 | [30] 1.03 | [31] 0.98 | [32] 0.991 | [33] 0.981 | [34] 0.998 | [35] 1 | [36] 0.99 | [37] 0.986 | [38] 0.99 and 1.03 | [39] 0.998 | [40] 0.98 | [41] 0.984 | [42] 1 | [43] 0.962 | [44] 0.994 | [45] 0.999 | [46] 0.989 | [47] 1 | [48] 1 | [49] 1 | [50] 0.992 | [51] 1.05 | [52] 0.988 | [53] 0.98 | [54] 1.05 | [55] 1.01 | [56] 0.925 | [57] 1.01 | [58] 1.04 | [59] 0.974 | [60] 0.957 | [61] 0.988 | [62] 0.964 | [63] 0.985 | [64] 0.989 | [65] 1.01 | [66] 1 | [67] 0.978 | [68] 0.986 | [69] 1 | [70] 0.986 | [71] 0.974 | [72] 0.986 | [73] 0.977 | [74] 0.986 | [75] 0.971 | [76] 0.982 | [77] 0.993 | [78] 0.991 | [79] 0.927 | [80] 1.17 | [81] 0.991 | [82] 0.997 | [83] 0.988 | [84] 0.971 | [85] 0.97 | [86] 0.985 | [87] 1.04 | [88] 0.982 | [89] 1.01 | [90] 1 | [91] 1.09 | [92] 0.982 | [93] 0.975 | [94] 0.982 | [95] 0.971 | [96] 0.971 | [97] 0.995

CC(C)N=C(N)N=C(N)Nc1ccc(Cl)cc1
inactive: [1] 1.02 | [2] 1.02 | [3] 1.01 | [4] 1.02 | [5] 1.01 | [6] 1.02 | [7] 1.01 | [8] 1.01 | [9] 1.01 | [10] 1.01 | [11] 1.01 | [12] 1.02 | [13] 1.01 | [14] 1.02 | [15] 1.02 | [16] 1.01 | [17] 1 | [18] 1.02 | [19] 1.01 | [20] 1.02 | [21] 1.01 | [22] 1.01 | [23] 1.02 | [24] 1.01 | [25] 1 | [26] 1.01 | [27] 0.986 | [28] 1.01 and 1.03 | [29] 1.02 | [30] 1 | [31] 1.01 | [32] 1 | [33] 1.02 | [34] 1.01 | [35] 1.07 | [36] 1.01 | [37] 1.02 | [38] 1.02 and 0.993 | [39] 1.01 | [40] 1.02 | [41] 1.01 | [42] 1.02 | [43] 0.987 | [44] 1.02 | [45] 1.01 | [46] 1.01 | [47] 1.02 | [48] 1.02 | [49] 1.01 | [50] 1.02 | [51] 1.05 | [52] 1.02 | [53] 1.02 | [54] 0.951 | [55] 1.04 | [56] 1.03 | [57] 1.01 | [58] 1.02 | [59] 1.03 | [60] 1.02 | [61] 1.01 | [62] 1.02 | [63] 1.01 | [64] 1.02 | [65] 1.01 | [66] 1.01 | [67] 1.04 | [68] 1.01 | [69] 1.01 | [70] 1.01 | [71] 0.968 | [72] 1.01 | [73] 1.01 | [74] 1.01 | [75] 1.01 | [76] 1.02 | [77] 1.01 | [78] 1.01 | [79] 1.02 | [80] 1.92 | [81] 1.01 | [82] 1.01 | [83] 1.01 | [84] 1.02 | [85] 1.02 | [86] 1.01 | [87] 1.01 | [88] 1.02 | [89] 1.03 | [90] 1.01 | [91] 1.04 | [92] 1.01 | [93] 1.02 | [94] 1.02 | [95] 1.02 | [96] 1.01 | [97] 1.01
